Results taken from PubChem BioAssay (NCATS).
Inconclusive results are not listed. The source made the active and inactive calls. The call rests on the fitted dose curve; in most records, active means well fitted curve in the direction sought with a large enough effect; inconclusive means small, poorly fitted or top-dose-only effect, or another doubt; inactive means no such curve, though single readings can be large; an effect the other way counts as inactive or inconclusive.

Experiments:
[1] = Cellular Toxicity (caspase-3) Mesangial (AID 660); settings: mesangial cells, normalized: DMSO 0%, 100 µM tamoxifen 100%; at 91.7 µM (top of the series);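 further: combined caspase 3 and 7 activity read by Caspase-Glo luminescence; cells exposed to compound for 16 h before the caspase read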
Outline: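 AC50 values come from Hill-equation fits of caspase 3/7 activation, measured as Caspase-Glo luminescence in human glomerular mesangial cells exposed to compound for 16 h at 37 °C; 100% set by 100 uM tamoxifen.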

[2] = Cellular Toxicity (caspase-3) SK-N-SH (AID 661);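 further: 0% = DMSO basal and 100% = 10 µM staurosporine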
Outline: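 Apoptosis readout in SK-N-SH neuroblastoma: Caspase-Glo 3/7 luminescence following 16 hr treatment in complete culture medium. Normalization used DMSO and 10 uM staurosporine controls.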

[3] = Cellular Toxicity (caspase-3) H-4-II-E (AID 663); settings: H-4-II-E rat hepatoma, scaled: DMSO 0%, 100 µM tamoxifen 100%; at 92.2 µM (top of the series)
Outline: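 H-4-II-E rat hepatoma, 1500 cells/well, 5 hr settle at 37 °C; compound 16 hr, 37 °C, complete medium; Caspase-Glo 3/7, 20 min RT; luminescence. DMSO = 0%, 100 uM tamoxifen = 100%; Hill-equation AC50.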

[4] = Cellular Toxicity (caspase-3) Hek293 (AID 664); settings: HEK293 caspase-3 activation, DMSO = 0%, 100 µM tamoxifen = 100%; at 92.2 µM (top of the series);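 further: cells exposed to compound for 16 h at 37 °C before readout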
Outline: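 Apoptosis readout: Caspase-Glo 3/7 signal in human HEK293 cells following 16-hour compound incubation. Responses scaled between DMSO baseline and 100 uM tamoxifen.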

[5] = Cellular Toxicity (caspase-3) N2a (AID 665);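 further: compound exposure lasted 16 h at 37 °C before readout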
Outline: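 Concentration-response qHTS: compound-induced caspase-3/7 luminescence in N2a cells (16 h, 37 °C), relative to DMSO and 10 uM staurosporine controls; AC50 obtained using the standard Hill equation.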

[6] = Cellular Toxicity (caspase-3) NIH 3T3 (AID 666);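 further: 0% = DMSO basal and 100% = 100 µM tamoxifen stimulation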
Outline: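 Activity: caspase-3/7 induction, NIH 3T3 cells, 16 hr treatment at 37°C, luminescent Caspase-Glo detection; AC50 via Hill equation.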

[7] = Cellular Toxicity (caspase-3) Renal Proximal Tubule (AID 667); settings: Potency: caspase-3 activation;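 further: cells exposed to compound for 16 hours at 37 °C before detection; 0% = DMSO basal and 100% = 10 µM staurosporine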
Outline: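 Luminescent caspase 3/7 signal from peptide-aminoluciferin cleavage measures apoptosis in freshly isolated rat kidney proximal tubule cells after 16 h compound exposure. Concentration-response data are normalized to DMSO and 10 uM staurosporine, and AC50 values come from Hill equation fits.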

[8] = target: Cytochrome P450 3A4 (Homo sapiens) (UniProt P08684); experiment: qHTS Assay for Inhibitors and Substrates of Cytochrome P450 3A4 (AID 884); further: nearly all actives have a fitted effect of over 50% in size; further: potency means the concentration at half of the fitted maximal effect
Chain of Cytochrome P450 3A4 (Homo sapiens) (P08684 whole entry, looked up): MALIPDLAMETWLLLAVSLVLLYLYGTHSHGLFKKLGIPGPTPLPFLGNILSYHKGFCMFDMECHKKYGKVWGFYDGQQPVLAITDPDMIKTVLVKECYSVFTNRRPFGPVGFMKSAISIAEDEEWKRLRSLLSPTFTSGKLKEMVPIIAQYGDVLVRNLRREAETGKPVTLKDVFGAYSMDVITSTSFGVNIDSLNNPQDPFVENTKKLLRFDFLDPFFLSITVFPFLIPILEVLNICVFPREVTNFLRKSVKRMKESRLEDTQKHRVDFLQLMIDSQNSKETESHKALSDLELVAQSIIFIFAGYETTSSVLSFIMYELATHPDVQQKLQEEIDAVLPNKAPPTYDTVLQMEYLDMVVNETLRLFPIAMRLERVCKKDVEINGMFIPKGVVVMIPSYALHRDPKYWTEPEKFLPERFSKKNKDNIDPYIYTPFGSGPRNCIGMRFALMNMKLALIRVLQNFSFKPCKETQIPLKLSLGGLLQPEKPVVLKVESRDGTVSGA
Outline: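 Luminescent readout of luciferin produced by CYP3A4 (20 nM) dealkylation of Luciferin-PPXE, 25 uM (its KM). NADPH-driven reaction ran 60 min at RT after 10 min compound preincubation; data scaled to 57 uM ketoconazole as 100% inhibition.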

[9] = Cell Viability - LYMP2-001 (AID 921);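 further: 0% = DMSO only and full inhibition = tetraoctylammonium bromide control wells; nearly all actives have a fitted effect of over 70% in size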
Outline: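 CellTiter-Glo luminescence (intracellular ATP) after 24 hr compound exposure at 37 C, 2500 lymphoblastoid cells/well in complete medium. AC50 fitted with standard Hill equation; tetraoctylammonium bromide positive control.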

[10] = MultiTox-Fluor Cytotoxicity Assay - LYMP1-001 - Dead Cells (AID 946);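 further: 0% = DMSO and 100% = tetraoctylammonium bromide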
Outline: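 In this qHTS, 15 uM tetraoctylammonium bromide defined 100% and DMSO defined basal activity. Lymphoblastoid cells (LYMP1-001, 2500 per well) received compound for 16 hr at 37 C before a fluorogenic dead-cell substrate readout at 485/520 nm.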

[11] = Cell Viability - LYMP1-002 - Assay at 16 hr (AID 948);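 further: 0% = DMSO alone and full effect = 92 µM tetraoctylammonium bromide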
Outline: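 LYMP1-002 human lymphoblastoid cells, 2500/well; 5 hr 37 C; cpd 16 hr 37 C; CellTiter-Glo 30 min RT; luminescence (ATP). Concentration-response, Hill-fit AC50. Pos ctrl tetraoctylammonium bromide.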

[12] = MultiTox-Fluor Cytotoxicity Assay - LYMP1-002 - Live Cells (AID 955); further: on the % scale 0 is the no-effect control and ±100 the full control effect
Outline: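 In this qHTS viability format, lymphoblastoid cells (LYMP1-002, human) received compound for 16 hr at 37 C. Fluorogenic GF-AFC cleavage by viable cells was detected at 405/510 nm after 1 h at room temperature.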

[13] = MultiTox-Fluor Cytotoxicity Assay - LYMP1-002 - Dead Cells (AID 960);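 further: 0% = DMSO and 100% = tetraoctylammonium bromide; nearly all actives have a fitted effect of over 60% in size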
Outline: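 Concentration-dependent increases in membrane-leaked protease activity are quantified in LYMP1-002 cells after 16 hr treatment; values are normalized against DMSO and tetraoctylammonium bromide (15 uM) controls and AC50 derived by Hill modeling.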

[14] = MultiTox-Fluor Cytotoxicity Assay - LYMP1-003 - Dead Cells (AID 961);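 further: 0% = DMSO and 100% = tetraoctylammonium bromide; nearly all actives have a fitted effect of over 70% in size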
Outline: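 Acute toxicity is scored as increased dead-cell protease activity in human lymphoblastoid LYMP1-003 cells after 16 h compound exposure in complete culture medium. Activity is normalized to DMSO basal and 15 uM tetraoctylammonium bromide as full response.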

[15] = MultiTox-Fluor Cytotoxicity Assay - LYMP1-003 - Live Cells (AID 962);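 further: 0% = DMSO only and full loss = 92 µM tetraoctylammonium bromide; cytotoxic hits lower the live-cell protease signal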
Outline: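 Human lymphoblastoid line LYMP1-003 in complete culture medium, treated 16 hr with titrated compounds. Viable cells quantified via cell-permeant GF-AFC substrate fluorescence; AC50 derived by Hill fitting.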

[16] = Cell Viability - LYMP1-003 - Assay at 24 hr (AID 963);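 further: plate controls were DMSO only for no effect and tetraoctylammonium bromide positive control for full effect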
Outline: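 The lymphoblastoid line was treated with titrated compounds for 24 hours, and viable cell number estimated from luciferase-based ATP luminescence.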

[17] = Cell Viability - LYMP1-003 - Assay at 40 hr (AID 964); further: on the % scale 0 is the no-effect control and ±100 the full control effect; nearly all actives have a fitted effect of over 60% in size
Outline: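 Acute toxicity is scored as a concentration-dependent loss of intracellular ATP in LYMP1-003 cells (2500/well, complete medium) after 40 hr at 37 C, measured by CellTiter-Glo luminescence; AC50 values derive from standard Hill modelling.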

[18] = Cell Viability - LYMP2-003 (AID 965);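 further: cells exposed to compounds for 24 h before reading; 0% = DMSO only and full effect = 92 µM tetraoctylammonium bromide; nearly all actives have a fitted effect of over 50% in size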
Outline: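 CellTiter-Glo luminescence (cellular ATP) after 24 h compound exposure at 37 C in complete medium; 2500 cells/well, 5 h settling beforehand. Concentration-response fitted to standard Hill equation for AC50. Tetraoctylammonium bromide served as positive control.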

[19] = Cell Viability - LYMP2-004 (AID 966);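 further: plate controls were DMSO only for no effect and tetraoctylammonium bromide control for full effect; nearly all actives have a fitted effect of over 65% in size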
Outline: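 Viable-cell number estimated from ATP luminescence (CellTiter-Glo) in 2500 human lymphoblastoid cells/well after 24 hr at 37 C with compound. AC50 fitted to the standard Hill equation.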

[20] = MultiTox-Fluor Cytotoxicity Assay - LYMP1-001 - Live Cells (AID 947);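 further: 0% = DMSO only and full inhibition = tetraoctylammonium bromide control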

C=C(C)C(=O)OCCCCCCCCCC
inactive: caspase-3 activation [1] -0.0364% | outcome [2] | caspase-3 activation [3] -0.285% | caspase-3 activation [4] 2.37% | outcome [5] | outcome [6] | Potency [7] | Potency [8] | Potency [9] | outcome [10] | outcome [11] | outcome [12] | outcome [13] | Potency [14] | Potency [15] | Potency [16] | Potency [17] | Potency [18] | Potency [19]

CC(C)=C1CCC(C)CC1=O (stereo not drawn)
inactive: caspase-3 activation [1] 0.404% | outcome [2] | caspase-3 activation [3] -0.0437% | caspase-3 activation [4] -0.681% | outcome [5] | outcome [6] | Potency [7] | Potency [8] | Potency [9] | outcome [10] | outcome [11] | outcome [12] | outcome [13] | Potency [14] | Potency [15] | Potency [16] | Potency [17] | Potency [18] | Potency [19]

Cc1ccc2c(c1[N+](=O)[O-])C(=O)c1ccccc1C2=O
inactive: caspase-3 activation [1] -0.888% | outcome [2] | caspase-3 activation [3] -1.7% | caspase-3 activation [4] -1.55% | outcome [5] | outcome [6] | Potency [7] | Potency [9] | outcome [10] | outcome [11] | outcome [12] | outcome [13] | Potency [14] | Potency [15] | Potency [16] | Potency [17] | Potency [18] | Potency [19]
active: Potency [8] 12.6 µM

Cc1ccc(C)c(N)c1
inactive: caspase-3 activation [1] 1.89% | outcome [2] | caspase-3 activation [3] 3.4% | caspase-3 activation [4] 3.4% | outcome [5] | outcome [6] | Potency [7] | Potency [8] | Potency [9] | outcome [10] | outcome [11] | outcome [12] | outcome [13] | Potency [14] | Potency [15] | Potency [16] | Potency [17] | Potency [18] | Potency [19]

Cc1cscn1
inactive: caspase-3 activation [1] 0.991% | outcome [2] | caspase-3 activation [3] 0.996% | caspase-3 activation [4] 1.04% | outcome [5] | outcome [6] | Potency [7] | Potency [8] | outcome [10] | outcome [20] | outcome [11] | outcome [12] | outcome [13] | Potency [14] | Potency [15] | Potency [16] | Potency [17] | Potency [18] | Potency [19]

CC(N)CN (stereo not drawn)
inactive: caspase-3 activation [1] 2.7% | outcome [2] | caspase-3 activation [3] 0.364% | caspase-3 activation [4] 3.47% | outcome [5] | outcome [6] | Potency [7] | Potency [8] | Potency [9] | outcome [10] | outcome [11] | outcome [12] | outcome [13] | Potency [14] | Potency [15] | Potency [16] | Potency [17] | Potency [18] | Potency [19]

CC=C(Cl)Cl
inactive: caspase-3 activation [1] -0.275% | outcome [2] | caspase-3 activation [3] 0.108% | caspase-3 activation [4] 0.136% | outcome [5] | outcome [6] | Potency [7] | Potency [8] | outcome [10] | outcome [20] | outcome [11] | outcome [12] | outcome [13] | Potency [14] | Potency [15] | Potency [16] | Potency [17] | Potency [18] | Potency [19]

CCCCCNCCCCC
inactive: caspase-3 activation [1] 0.424% | outcome [2] | caspase-3 activation [3] 0.00908% | caspase-3 activation [4] 1.85% | outcome [5] | outcome [6] | Potency [7] | Potency [8] | Potency [9] | outcome [11] | outcome [12] | outcome [13] | Potency [14] | Potency [15] | Potency [16] | Potency [17] | Potency [18] | Potency [19]

CCCCCCCCCCCCC1CO1 (stereo not drawn)
inactive: caspase-3 activation [1] -0.00149% | outcome [2] | caspase-3 activation [3] 0.543% | caspase-3 activation [4] 1.51% | outcome [5] | outcome [6] | Potency [7] | Potency [8] | outcome [10] | outcome [20] | outcome [11] | outcome [12] | outcome [13] | Potency [14] | Potency [15] | Potency [16] | Potency [17] | Potency [18] | Potency [19]

CC1(N)CCC(C(C)(C)N)CC1 (stereo not drawn)
inactive: caspase-3 activation [1] -0.66% | outcome [2] | caspase-3 activation [3] 0.688% | caspase-3 activation [4] -1.41% | outcome [5] | outcome [6] | Potency [7] | Potency [8] | Potency [9] | outcome [10] | outcome [11] | outcome [12] | outcome [13] | Potency [15] | Potency [16] | Potency [17] | Potency [18]

CN(C)CCCNCCCN
inactive: caspase-3 activation [1] -0.219% | outcome [2] | caspase-3 activation [3] -0.0657% | caspase-3 activation [4] 0.619% | outcome [5] | outcome [6] | Potency [7] | Potency [8] | outcome [10] | outcome [20] | outcome [11] | outcome [12] | outcome [13] | Potency [14] | Potency [15] | Potency [16] | Potency [17] | Potency [18] | Potency [19]

Clc1ccc(Cl)c(Cl)c1Cl
inactive: caspase-3 activation [1] -0.853% | outcome [2] | caspase-3 activation [3] -0.982% | caspase-3 activation [4] -1.37% | outcome [5] | outcome [6] | Potency [7] | Potency [8] | outcome [10] | outcome [20] | outcome [11] | outcome [12] | outcome [13] | Potency [14] | Potency [15] | Potency [16] | Potency [17] | Potency [18] | Potency [19]

CCOCCOCC
inactive: caspase-3 activation [1] 0.404% | outcome [2] | caspase-3 activation [3] 1.77% | caspase-3 activation [4] 4.51% | outcome [5] | outcome [6] | Potency [7] | Potency [8] | Potency [9] | outcome [10] | outcome [11] | outcome [12] | outcome [13] | Potency [14] | Potency [15] | Potency [16] | Potency [17] | Potency [18] | Potency [19]

CCN(C(=O)N(CC)c1ccccc1)c1ccccc1
inactive: caspase-3 activation [1] 0.257% | outcome [2] | caspase-3 activation [3] 2.86% | caspase-3 activation [4] 0.606% | outcome [5] | outcome [6] | Potency [7] | Potency [8] | Potency [9] | outcome [10] | outcome [11] | outcome [12] | outcome [13] | Potency [14] | Potency [15] | Potency [16] | Potency [17] | Potency [18] | Potency [19]
